Screening results from PubChem BioAssay.
TLR4-MyD88 BLA: TLR4-MyD88 interaction inhibition in cells; O00206+Q99836; HeLa CL3-4 TLR4/MyD88 BLA complementation, FRET ratio; inhibition, % at 8.4 µM; 200,000 compounds, 0.18% hits; in the data active = inhibition above about 25%;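 also: 0% = vehicle and 100% = reference inhibitor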
TMEM16A inh: blocks the mouse calcium-activated chloride channel TMEM16A. AID 588511. 310,000 compounds, 1.2% hits. normalized B-score (activity score, 25-100; higher = stronger inhibition) at 10 µM. HEK293 TMEM16A/YFP iodide influx fluorescence, ionomycin. Q8BHY3;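 active = ratio plate-corrected score three or more library SD toward inhibition, starting fluorescence score within five deviations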;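 also: score derived from kinetic fluorescence span divided by baseline fluorescence per well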
ANO1 activ: activators or potentiators of mouse TMEM16A chloride channel; Q8BHY3; HEK293 TMEM16A/YFP-H148Q/I152L, iodide quench fluorescence; hits give low values; B-score at 10 µM; 340,000 compounds, 0.3% hits;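 active = fluorescence-ratio B-score plate-corrected deviation score at least 3 library SD below zero, with starting fluorescence score within 5 deviations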;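 also: channel opened by trigger with iodide after compound preincubation; score built on the fluorescence ratio of max minus min over baseline; more negative score means more quench and so TMEM16A activation or potentiation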
TLR9-MyD88 block: blocks human TLR9 binding to MyD88. Q9NR96+Q99836. CHO BLA complementation TLR9-MyD88, CCF4 FRET ratio. inhibition, % at 4.98 µM. 340,000 compounds, 0.21% hits. AID 504734;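 active = inhibition above the mean over all tested compounds plus 3 SD, cut at about 21% in these data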;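 also: 0% = DMSO only wells and 100% = clavulanate BLA inhibitor control wells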
NOD2-RIPK2 inh: NOD2-RIPK2 protein interaction inhibition | O43353 | CHO BLA complementation NOD2-RIPK2, CCF4 ratio | inhibition, % at 4.98 µM | 360,000 compounds, 0.38% hits | AID 624267; in the data active = inhibition above about 21%;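 also: 0% = vehicle only and 100% = reference blocker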
Target sequence (O43353 whole entry, looked up): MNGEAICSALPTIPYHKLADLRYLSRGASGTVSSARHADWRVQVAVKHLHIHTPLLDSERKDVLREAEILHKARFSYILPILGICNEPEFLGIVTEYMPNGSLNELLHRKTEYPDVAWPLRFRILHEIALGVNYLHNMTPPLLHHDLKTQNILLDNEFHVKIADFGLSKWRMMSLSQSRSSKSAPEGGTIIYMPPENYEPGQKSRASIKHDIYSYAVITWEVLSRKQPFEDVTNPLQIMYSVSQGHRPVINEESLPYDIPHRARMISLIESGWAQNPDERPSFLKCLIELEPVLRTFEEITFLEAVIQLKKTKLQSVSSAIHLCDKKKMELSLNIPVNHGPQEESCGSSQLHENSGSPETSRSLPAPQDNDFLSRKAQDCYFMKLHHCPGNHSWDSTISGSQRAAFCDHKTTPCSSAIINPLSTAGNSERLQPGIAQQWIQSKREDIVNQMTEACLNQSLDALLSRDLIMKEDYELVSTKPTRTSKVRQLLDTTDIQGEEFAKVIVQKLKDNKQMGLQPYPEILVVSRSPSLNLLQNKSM
HTR2A ag: activates the mouse 5-HT2A serotonin receptor | P35363 | activation, % at 7.6 µM | CHO-K1 mHTR2A beta-arrestin complementation, luminescence; percent of 30 µM serotonin response | 360,000 compounds, 0.66% hits;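 active = activation above a run cutoff, the mean activation of all tested compounds plus 3 SD, cut at about 14% in these data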;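 also: 0% = plate median of compound wells and 100% = 30 µM serotonin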
TLR4-MyD88 conf: TLR4-MyD88 interaction inhibition confirmed. shares compounds with TLR4-MyD88 BLA. HeLa CL3-4 BLA complementation, CCF4 FRET ratio. inhibition, % at 8.4 µM. 350 compounds, 50% hits;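 active = mean inhibition across three repeat runs above about 25% carried over from the earlier screen, limit read from the data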;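 also: plate controls were DMSO only for no effect and clavulanic acid blocking BLA at full dose for full effect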
BLA inhibitor ct: inhibits beta-lactamase activity, counter-screen to TLR4-MyD88 binding inhibitors | shares compounds with TLR4-MyD88 BLA | HeLa BLA reporter, CCF4 FRET ratio | 350 compounds, 63% hits | inhibition, % at 8.4 µM | AID 1237;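 active = mean inhibition over three repeats above about 26% taken from the earlier screen, limit read from the data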;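 also: HeLa cells stably expressing beta-lactamase reporter as counterscreen for TLR4-MyD88 inhibitors; 0% = DMSO and 100% = clavulanic acid full inhibition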
* = called active by the depositor; i = inactive; · = no result given. Only some compounds are listed: those with a hit (about 2.4% of all), similar ones and a draw of the others.

SMILES	TLR4-MyD88 BLA	TMEM16A inh	ANO1 activ	TLR9-MyD88 block	NOD2-RIPK2 inh	HTR2A ag	others
COCCNc1nc(SCC(=O)N2CCN(c3ccccc3OC)CC2)nc2ccccc12	25*	i	i	1	-3	-4	TLR4-MyD88 conf=-7;BLA inhibitor ct=-3
CCOC(=O)Cc1csc(NC(=O)Cc2cccs2)n1	26*	i	i	3	5	-1	TLR4-MyD88 conf=-6;BLA inhibitor ct=-2
FC(F)(F)Oc1ccc(NC(=S)Nc2ccc(OC(F)(F)F)cc2)cc1	·	25*	i	9	2	6
CC1CCN(c2c(NCC3CCC(C(=O)NCCC4=CCCCC4)CC3)c(=O)c2=O)CC1 (configuration not stated)	·	i	i	-2	-7	1
CCNC(=O)CC1C(=O)N(c2cccc(OC)c2)C(=O)N1CCOC (configuration not stated)	25*	i	i	-10	2	3	TLR4-MyD88 conf=0;BLA inhibitor ct=1
N#Cc1ccccc1Cn1cc(/C=N/Nc2ccc([N+](=O)[O-])cn2)c2ccccc21	46*	i	i	0	-3	1	TLR4-MyD88 conf=40*;BLA inhibitor ct=79*
Cc1cccc(N2CCN(C(=O)c3[nH]c(C(F)(F)F)nc3-c3ccccc3)CC2)c1C	·	·	·	·	4	0
COc1ccc(NC2=CC(=O)N(C)C2=O)cc1	2	i	i	-5	-18	3
Cc1ccc(-n2sc3ccccc3c2=O)cc1	8	i	i	5	15	6
COc1ccc(C(=O)NC(=S)NNC(=O)c2ccc(O)cc2)cc1[N+](=O)[O-]	·	i	i	-1	-4	1
CC(OC(=O)CNC(=O)c1ccco1)C(=O)N(C)c1ccccc1 (configuration not stated)	-5	i	i	10	1	-2
Cc1ccc2nc(-c3cccc(SC4CCCCC4)c3)c(NC3CCCCC3)n2c1	·	·	i	5	-4	5
CCCCCn1nc(-c2ccccc2)c2nc3ccccc3nc21	44*	i	i	-4	9	0	TLR4-MyD88 conf=52*;BLA inhibitor ct=63*
CC(=O)OCCn1c(C)[n+](CCOC(C)=O)c2cc(Cl)c(Cl)cc21	-4	i	i	3	-8	-2
CCN1CCN(Cc2c(O)ccc3c2O/C(=C\C=C\c2ccccc2)C3=O)CC1	4	i	i	6	7	-1
CC(C)(C)c1ccc(-n2nc(C#N)c(Cl)cc2=O)cc1	42*	·	i	·	72*	-5	TLR4-MyD88 conf=30*;BLA inhibitor ct=-2
Cc1[nH]c2ccccc2c1C(=O)/C=C\c1ccccc1Cl	-4	i	i	-2	1	-5
Cc1nn(-c2cc(C)c3ccccc3n2)c2c1CCC2	4	i	i	1	-13	2
COC(=O)c1ccc(-c2sc3nc(N4CCOCC4)c4c(c3c2N)CCCC4)o1	27*	i	·	·	·	·	TLR4-MyD88 conf=24;BLA inhibitor ct=52*
Clc1ccc(CSc2nnc(CN3CCOCC3)n2-c2ccccc2)cc1Cl	26*	i	i	5	-5	-3	TLR4-MyD88 conf=-6;BLA inhibitor ct=-1
O=C(CSc1nnc(CNC(=O)c2c(F)cccc2Cl)o1)c1ccccc1	27*	i	i	3	5	-1	TLR4-MyD88 conf=0;BLA inhibitor ct=7
NNC(=O)/C(=C\c1cccs1)NC(=O)c1ccccc1	4	i	i	-7	-5	0
CC(=O)c1cccc(N(C(=O)c2cnccn2)C(C(=O)NCc2ccccc2)c2ccco2)c1 (configuration not stated)	-2	i	i	0	0	6
CC(C)N(c1ccccc1)c1ccc(NC(=O)COC(=O)CCN2C(=O)c3cccc([N+](=O)[O-])c3C2=O)cc1	25*	i	i	-11	2	-8	TLR4-MyD88 conf=-5;BLA inhibitor ct=-28
CN(CC(=O)Nc1cccc(F)c1)CC(=O)Nc1cc(S(=O)(=O)N2CCOCC2)ccc1Cl	·	·	i	4	1	-10
SMILES	TLR4-MyD88 BLA	TMEM16A inh	ANO1 activ	TLR9-MyD88 block	NOD2-RIPK2 inh	HTR2A ag	others
O=C(N/N=C/c1cc(Cl)ccc1O)C(=O)Nc1ccccc1OC(F)(F)C(F)F	27*	i	i	7	8	-2	TLR4-MyD88 conf=7;BLA inhibitor ct=20
Cc1ccc2nc(Cl)c(/C=N/Nc3nc(C)cc(C)n3)c(=O)n2c1	33*	i	i	5	19	-6	TLR4-MyD88 conf=23;BLA inhibitor ct=28*
Cc1nn(-c2ccccc2)c2nc(C(F)(F)F)[nH]c(=O)c12	-12	i	i	-1	-5	6
c1cc2c(cc1C1CCCCC1)c1c3n2CCN=C3CCC1	27*	i	i	4	1	4	TLR4-MyD88 conf=19;BLA inhibitor ct=41*
C[C@@H]1CN([C@@H](C)CO)C(=O)Cc2cc(NS(=O)(=O)c3ccccc3)ccc2O[C@H]1CN(C)Cc1ccncc1	·	·	i	0	-2	0
Cc1ccc(N=Cc2sc(O)c3ccccc23)c(C)c1	25*	i	i	5	-4	-3	TLR4-MyD88 conf=19;BLA inhibitor ct=37*
O=C(CCCn1c(=O)[nH]c2ccsc2c1=O)N1CCN(Cc2ccc3c(c2)OCO3)CC1	26*	i	i	-3	1	5	TLR4-MyD88 conf=-1;BLA inhibitor ct=7
Cc1cccc(N2C(=O)/C(=C\c3ccc(C(=O)O)cc3)c3ccccc3C2=O)c1	45*	i	i	19	4	3	TLR4-MyD88 conf=32*;BLA inhibitor ct=35*
O=C(CCC(=O)Nc1ccccc1)NNC(=O)CCc1ccccc1	-1	i	i	5	-1	1
CCCCCOc1ccc(/C(C)=N/NC2=NCCN2)cc1	·	i	i	-8	3	-2
O=[N+]([O-])c1ccc(N/N=C/c2ccc(OCc3cccc4ccccc34)cc2)nc1	35*	i	i	16	0	6	TLR4-MyD88 conf=47*;BLA inhibitor ct=82*
COc1ccc(Cn2nnc(C(=O)Nc3ccc(F)cc3)c2N)cc1	13	i	i	6	-2	-4
COc1ccc2c(C)c(CC(=O)N3C[C@H]4C[C@@H](C3)c3cccc(=O)n3C4)c(=O)oc2c1OC	·	i	i	-8	-1	-2
COc1cccc(/C=C/C(=O)c2c(O)cc(C)oc2=O)c1O	26*	i	i	-6	2	5	TLR4-MyD88 conf=-2;BLA inhibitor ct=0
CCOC(=O)N=S(N)(=O)c1ccccc1 (configuration not stated)	11	i	i	-2	-12	3
COc1ccccc1NC(=O)N(Cc1ccccc1)c1ccccn1	-5	i	i	-5	-3	-1
